A short description of test [1]: CEETOX_H295R_11DCORT: CeeTox H295R High-throughput Steroidogenesis Assay for 11-Deoxycortisol (11DCORT) (AID 2283432). As to conditions: actives raise or lower the signal. The procedure, abridged: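 Adrenal carcinoma line H295R, run per OECD 456 with minor changes, was forskolin-stimulated (10 uM, 48 h) before a 48 h chemical exposure at 0.1% DMSO. Secreted 11-deoxycortisol was quantified by HPLC-MS/MS.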

Test [2] in a line: CEETOX_H295R_OHPREG: CeeTox H295R High-throughput Steroidogenesis Assay for OH-Pregnenolone (OHPREG) (AID 2283434). Particulars: actives raise or lower the signal. Summed up:
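Secreted 17alpha-hydroxypregnenolone measured by HPLC-MS/MS after liquid-liquid extraction. Human adrenal H295R cells received 48 h forskolin (10 uM) stimulation before 48 h chemical exposure at 0.1% final DMSO; MTT viability in same wells; bidirectional fit against DMSO.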

A short description of test [3]: CEETOX_H295R_CORTIC: CeeTox H295R High-throughput Steroidogenesis Assay for Corticosterone (CORTIC) (AID 2283437). As to conditions: actives raise or lower the signal. Summed up: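 Medium corticosterone was quantified by tandem mass spectrometry following 48 hours of chemical exposure (0.1% DMSO) in human H295R cells previously stimulated 48 hours with 10 uM forskolin. Viability checked by MTT; chemicals diluted and retested when viability fell below 70%.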

A short description of test [4]: CEETOX_H295R_CORTISOL: CeeTox H295R High-throughput Steroidogenesis Assay for Cortisol (AID 2283438).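 Further: cortisol secreted into medium quantified by LC-MS/MS.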 Particulars: actives raise or lower the signal. Summed up: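 Read-out: cortisol in culture medium by reverse-phase C18 HPLC with ESI-positive tandem MS, after MTBE liquid-liquid extraction. Cells: human adrenal H295R, forskolin-primed (10 uM, 48 h) before 48 h chemical exposure in 0.1% DMSO.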

The nature of test [5]: CEETOX_H295R_DOC: CeeTox H295R High-throughput Steroidogenesis Assay for DOC (AID 2283439). As to conditions: actives raise or lower the signal. Summed up:
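Human adrenocortical H295R cells, passages up to 10, received 10 uM forskolin for 48 h before chemical addition. After another 48 h exposure in 0.1% DMSO, secreted DOC was measured by LC-MS/MS, with gain or loss fitted against DMSO controls.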

Test [6] is described as follows: CEETOX_H295R_ESTRADIOL: CeeTox H295R High-throughput Steroidogenesis Assay for Estradiol (AID 2283440).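 Further: estradiol secreted into medium quantified by LC-MS/MS after dansyl derivatisation.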 As to conditions: actives raise or lower the signal. The procedure, abridged: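 Estradiol secreted into the medium was measured by tandem mass spectrometry after liquid-liquid extraction and dansylation. Human H295R cells had been forskolin-primed (10 uM, 48 h) before a 48 h chemical exposure with 0.1% DMSO.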

A short description of test [7]: CEETOX_H295R_PROG: CeeTox H295R High-throughput Steroidogenesis Assay for Progesterone (PROG) (AID 2283442). As to conditions: actives raise or lower the signal. The procedure, abridged: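 Steps: seed H295R cells and let them adhere overnight; prime 48 h with 10 uM forskolin; dose with compound in DMSO at 0.1% final for 48 h; extract medium steroids with MTBE; measure progesterone by LC-MS/MS. MTT viability was run in the same wells.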

Test [8] addresses Peroxisome proliferator-activated receptor gamma (Homo sapiens) (UniProt P37231). The test is described as follows: OT_PPARg_PPARgSRC1_0480: Odyssey Thera (OT) 8-hour Protein-Complementation Assay for Peroxisome Proliferator-activated Receptor Gamma / SRC-1 Co-activator (AID 2283387; active means hit-call score of the fitted dose curve at least 0.9, where 1 is the maximum;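 further: nuclear to cytoplasmic split Venus YFP fluorescence ratio reporting PPARg SRC-1 interaction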). Summed up: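 Protein-fragment complementation in HEK293T: Venus YFP halves (residues 1-158, 159-239, mutated to IFP1/IFP2) fused to PPARg/SRC-1. 8 h exposure; N/C ratio at 488 nm; DMSO negative control.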

The target is the same in test [9]. Put plainly: OT_PPARg_PPARgSRC1_1440: Odyssey Thera (OT) 24-hour Protein-Complementation Assay for Peroxisome Proliferator-activated Receptor Gamma/ SRC-1 Co-activator (AID 2283388; active means hit-call score of the fitted dose curve at least 0.9, where 1 is the maximum;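 further: nuclear to cytoplasmic ratio of reconstituted Venus YFP fluorescence in fixed imaged cells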). The procedure, abridged:
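Protein-fragment complementation between PPARg and coactivator SRC-1 was measured by fluorescence imaging in transiently transfected HEK293T cells after 24 h treatment. Signal was quantified as N/C ratio in the 488 nm channel, with DMSO as negative control.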

Read-out in test [10]: Tumor necrosis factor receptor superfamily member 6 (Homo sapiens) (UniProt P25445)
The test is described as follows: LTEA_HepaRG_FAS: Life Technologies and Expression Analysis (LTEA) Assay for Fas cell surface death receptor (FAS) using HepaRG (AID 2283447). Particulars: mRNA level, 48 h; actives raise or lower the signal. The procedure, abridged:
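FAS transcript level was measured by TaqMan qRT-PCR against three housekeeping genes after 48 h chemical exposure. Cells were HepaRG, 0.5% DMSO vehicle, with a top concentration of 100 uM and half-log dilutions over eight points, in duplicate.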

Read-out in test [11]: Fatty acid synthase (Homo sapiens) (UniProt P49327)
The test is described as follows: LTEA_HepaRG_FASN: Life Technologies and Expression Analysis (LTEA) Assay for Fatty Acid Synthase (FASN) using HepaRG (AID 2283448).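 On AC50: differentiated human HepaRG liver cells in serum-free induction medium.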 Particulars: mRNA level, 48 h; actives raise or lower the signal. The procedure, abridged: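 HepaRG, 48 h exposure, 8-pt half-log series top 100 uM, 0.5% DMSO vehicle, duplicates. Readout: FASN transcript by Fluidigm qRT-PCR; housekeeping-normalized; bidirectional curve fit vs DMSO baseline.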

Read-out in test [12]: Cyclin D2 (CCND2), CCND2 (gene 894)
Put plainly: LTEA_HepaRG_CCND2: Life Technologies and Expression Analysis (LTEA) Assay for Cyclin D2 (CCND2) using HepaRG (AID 2283449). As to conditions: mRNA level, 48 h; actives raise or lower the signal. Summed up:
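CCND2 transcript levels, quantified by qRT-PCR and normalised to three housekeeping genes, were fitted bidirectionally against 0.5% DMSO. HepaRG cultures were dosed 48 h in duplicate with an 8-point half-log series up to 100 uM.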

Read-out in test [13]: Cyclin Dependent Kinase Inhibitor 1A (CDKN1A), CDKN1A (gene 1026)
The test is described as follows: LTEA_HepaRG_CDKN1A: Life Technologies and Expression Analysis (LTEA) Assay for Cyclin Dependent Kinase Inhibitor 1A (CDKN1A) using HepaRG (AID 2283450). Particulars: mRNA level, 48 h; actives raise or lower the signal. The procedure, abridged:
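Read-out is CDKN1A mRNA by TaqMan qRT-PCR, normalized to three housekeeping genes and fitted in both directions against the DMSO baseline. Human HepaRG cells were treated 48 h with test chemicals up to 100 uM in half-log steps, 0.5% DMSO.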

Read-out in test [14]: Cyclin D1 (CCND1), CCND1 (gene 595)
Put plainly: LTEA_HepaRG_CCND1: Life Technologies and Expression Analysis (LTEA) Assay for Cyclin D1 (CCND1) using HepaRG (AID 2283451).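 On AC50: differentiated human HepaRG liver cells in serum-free induction medium; TaqMan qRT-PCR transcript level normalised to ACTB GAPDH and POLR2A housekeeping genes.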 As to conditions: mRNA level, 48 h; actives raise or lower the signal. Summed up: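 HepaRG plated 48 h, medium switched to serum-free induction medium, chemicals added in duplicate (top 100 uM, half-log steps, 0.5% DMSO) for 48 h, cells lysed, RNA measured by TaqMan qRT-PCR.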

Read-out in test [15]: catalase (CAT), CAT (gene 847)
The test is described as follows: LTEA_HepaRG_CAT: Life Technologies and Expression Analysis (LTEA) Assay for catalase (CAT) using HepaRG (AID 2283452). Particulars: mRNA level, 48 h; actives raise or lower the signal. The procedure, abridged:
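Expression of CAT was quantified by TaqMan qRT-PCR with ACTB/GAPDH/POLR2A normalization after 48 h chemical exposure of HepaRG. Eight-point half-log series, top 100 uM, in 0.5% DMSO; gain or loss fitted against vehicle.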

Read-out in test [16]: flavin-containing dimethylaniline monooxygenases 3 (FMO3), FMO3 (gene 2328)
Put plainly: LTEA_HepaRG_FMO3: Life Technologies and Expression Analysis (LTEA) Assay for flavin-containing dimethylaniline monooxygenases 3 (FMO3) using HepaRG (AID 2283453).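 On AC50: differentiated human HepaRG liver cells in serum-free induction medium; FMO3 transcript by TaqMan qRT-PCR normalized to ACTB GAPDH and POLR2A.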 Particulars: mRNA level, 48 h; actives raise or lower the signal. The procedure, abridged: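 Eight-point concentration-response in serum-free HepaRG cultures (top 100 uM, 0.5% DMSO, 48 h). Read-out: FMO3 mRNA level normalized to three endogenous control genes, fitted bidirectionally versus vehicle.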

Read-out in test [17]: Cytochrome P450 (CYP1A1), CYP1A1 (gene 1543)
Put plainly: LTEA_HepaRG_CYP1A1: Life Technologies and Expression Analysis (LTEA) Assay for Cytochrome P450 (CYP1A1) using HepaRG (AID 2283454). Particulars: mRNA level, 48 h; actives raise or lower the signal. The procedure, abridged: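 HepaRG, 48 h post-plating switched to serum-free induction medium; 8-pt conc-response (top 100 uM, half-log, 0.5% DMSO), duplicates, 48 h. Lysis in RLT, TaqMan qRT-PCR for CYP1A1; gain or loss vs DMSO.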

Read-out in test [18]: CFLAR gene, CFLAR (gene 8837)
Put plainly: LTEA_HepaRG_CFLAR: Life Technologies and Expression Analysis (LTEA) Assay for CFLAR gene using HepaRG (AID 2283455). Particulars: mRNA level, 48 h; actives raise or lower the signal. The procedure, abridged: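 Transcript level by qRT-PCR (normalized to ACTB, GAPDH and POLR2A) after 48 h chemical exposure of HepaRG cells, top concentration 100 uM with half-log steps, 0.5% DMSO vehicle, duplicates; fitted bidirectionally against DMSO baseline.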

For ten compounds, outcome and AC50 results are on record in PubChem BioAssay (EPA / NIEHS).

Inconclusive results are not listed. The source made the active and inactive calls. How the source made its calls, unless noted: active means hit-call score of the fitted dose curve at least 0.9, where 1 is the maximum; inactive means score below 0.9.

Chain of Peroxisome proliferator-activated receptor gamma (Homo sapiens) (P37231 whole entry, looked up, the tested form may be a part): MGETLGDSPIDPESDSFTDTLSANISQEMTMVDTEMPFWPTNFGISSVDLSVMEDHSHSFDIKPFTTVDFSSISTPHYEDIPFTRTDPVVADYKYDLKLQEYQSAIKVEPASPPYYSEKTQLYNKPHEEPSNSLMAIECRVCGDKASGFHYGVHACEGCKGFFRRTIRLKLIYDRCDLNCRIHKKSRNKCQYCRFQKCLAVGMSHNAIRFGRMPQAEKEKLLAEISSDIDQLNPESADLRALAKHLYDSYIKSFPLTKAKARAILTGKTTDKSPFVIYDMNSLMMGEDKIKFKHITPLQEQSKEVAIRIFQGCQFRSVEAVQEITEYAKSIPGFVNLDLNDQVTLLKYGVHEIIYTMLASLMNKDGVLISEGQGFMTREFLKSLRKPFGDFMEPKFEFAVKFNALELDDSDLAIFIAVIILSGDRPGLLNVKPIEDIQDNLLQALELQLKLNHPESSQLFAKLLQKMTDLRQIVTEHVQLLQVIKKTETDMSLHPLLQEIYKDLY
Chain of Fatty acid synthase (Homo sapiens) (P49327 whole entry, looked up): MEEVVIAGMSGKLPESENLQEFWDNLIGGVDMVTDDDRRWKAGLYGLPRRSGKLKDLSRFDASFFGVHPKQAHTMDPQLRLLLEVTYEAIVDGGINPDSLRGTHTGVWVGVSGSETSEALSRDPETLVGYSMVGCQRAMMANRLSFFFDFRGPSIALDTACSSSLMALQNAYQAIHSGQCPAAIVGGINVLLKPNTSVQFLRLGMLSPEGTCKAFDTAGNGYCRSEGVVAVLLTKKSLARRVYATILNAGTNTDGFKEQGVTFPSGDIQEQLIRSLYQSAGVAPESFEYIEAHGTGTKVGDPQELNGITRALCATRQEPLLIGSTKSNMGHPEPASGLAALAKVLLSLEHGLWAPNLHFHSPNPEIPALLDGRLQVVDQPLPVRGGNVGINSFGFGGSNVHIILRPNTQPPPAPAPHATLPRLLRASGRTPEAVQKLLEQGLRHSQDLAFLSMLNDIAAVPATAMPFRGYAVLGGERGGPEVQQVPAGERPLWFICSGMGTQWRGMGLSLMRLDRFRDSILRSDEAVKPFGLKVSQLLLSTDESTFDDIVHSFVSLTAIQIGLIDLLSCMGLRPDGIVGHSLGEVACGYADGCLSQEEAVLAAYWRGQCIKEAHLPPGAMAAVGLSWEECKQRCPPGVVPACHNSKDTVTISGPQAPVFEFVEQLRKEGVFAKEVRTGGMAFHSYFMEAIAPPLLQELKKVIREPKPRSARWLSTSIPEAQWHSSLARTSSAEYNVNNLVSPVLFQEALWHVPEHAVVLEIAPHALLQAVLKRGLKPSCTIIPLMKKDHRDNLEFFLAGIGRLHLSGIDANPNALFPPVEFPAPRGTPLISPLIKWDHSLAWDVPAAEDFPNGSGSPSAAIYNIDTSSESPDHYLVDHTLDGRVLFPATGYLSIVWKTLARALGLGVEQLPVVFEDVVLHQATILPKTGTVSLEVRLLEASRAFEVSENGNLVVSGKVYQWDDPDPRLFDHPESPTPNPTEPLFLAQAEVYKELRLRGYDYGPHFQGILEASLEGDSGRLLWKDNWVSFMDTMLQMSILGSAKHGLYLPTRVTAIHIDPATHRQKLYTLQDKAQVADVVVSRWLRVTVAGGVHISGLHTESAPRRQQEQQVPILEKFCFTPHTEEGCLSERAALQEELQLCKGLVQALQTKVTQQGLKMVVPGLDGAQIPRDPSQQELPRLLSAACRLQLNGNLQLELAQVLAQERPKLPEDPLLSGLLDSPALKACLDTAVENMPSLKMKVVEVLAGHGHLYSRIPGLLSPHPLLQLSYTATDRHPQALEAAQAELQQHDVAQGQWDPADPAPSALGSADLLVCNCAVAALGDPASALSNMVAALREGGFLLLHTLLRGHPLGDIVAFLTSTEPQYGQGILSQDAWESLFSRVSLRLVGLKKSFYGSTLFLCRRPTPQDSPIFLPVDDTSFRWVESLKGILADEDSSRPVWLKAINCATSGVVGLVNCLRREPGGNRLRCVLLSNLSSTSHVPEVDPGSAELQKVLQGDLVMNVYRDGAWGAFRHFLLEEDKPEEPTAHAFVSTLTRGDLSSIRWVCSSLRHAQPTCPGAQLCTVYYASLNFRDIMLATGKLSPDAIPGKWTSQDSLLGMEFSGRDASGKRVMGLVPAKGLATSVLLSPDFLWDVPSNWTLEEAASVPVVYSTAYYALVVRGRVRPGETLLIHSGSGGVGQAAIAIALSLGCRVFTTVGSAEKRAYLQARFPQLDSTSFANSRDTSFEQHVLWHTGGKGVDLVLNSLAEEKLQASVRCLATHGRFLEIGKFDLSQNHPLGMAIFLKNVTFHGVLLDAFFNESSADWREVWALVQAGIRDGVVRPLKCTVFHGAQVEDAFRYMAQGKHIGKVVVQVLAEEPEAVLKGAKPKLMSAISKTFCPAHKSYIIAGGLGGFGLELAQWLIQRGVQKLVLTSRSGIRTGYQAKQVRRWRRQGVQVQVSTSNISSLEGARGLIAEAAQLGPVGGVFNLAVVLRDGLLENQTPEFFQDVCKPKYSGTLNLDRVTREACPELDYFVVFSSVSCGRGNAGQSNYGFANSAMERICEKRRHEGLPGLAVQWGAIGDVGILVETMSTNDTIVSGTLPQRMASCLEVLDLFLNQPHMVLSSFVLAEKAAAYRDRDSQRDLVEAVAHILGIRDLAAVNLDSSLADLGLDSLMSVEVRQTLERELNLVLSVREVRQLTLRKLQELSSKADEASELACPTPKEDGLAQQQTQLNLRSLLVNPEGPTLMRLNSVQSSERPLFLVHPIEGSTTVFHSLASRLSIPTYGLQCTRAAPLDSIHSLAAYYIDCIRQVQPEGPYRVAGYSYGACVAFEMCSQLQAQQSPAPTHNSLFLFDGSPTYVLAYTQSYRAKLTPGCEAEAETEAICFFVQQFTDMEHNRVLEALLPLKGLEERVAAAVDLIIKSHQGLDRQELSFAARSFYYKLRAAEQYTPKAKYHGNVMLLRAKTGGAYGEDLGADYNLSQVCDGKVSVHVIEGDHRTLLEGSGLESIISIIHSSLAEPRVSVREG

The AC50 is the midpoint of the concentration-response curve, whichever way the signal moves. Consider `CCOP(=S)(OCC)SCCS(=O)(=O)CC`, for which the outcome in [1], in test [2], in test [3], in [4], in [5] and in test [6] was inactive. In test [7], the AC50 is 19.2 µM (active).

`O=[N+]([O-])c1ccc(O)c([N+](=O)[O-])c1`: the outcome in [8], in test [9], in test [10] and in test [12] was inactive. In addition, the AC50 in test [11] is 13.1 µM (active); in test [13], 12.4 µM (active); in [14], 12.6 µM (active); in test [15], 13.2 µM (active); in test [16], 15.3 µM (active); in [17], 71.5 µM (active). For the same compound, the AC50 in test [18] is 13.2 µM (active).

With `CC(C)(c1ccccc1)c1ccc(O)c(C(C)(C)c2ccccc2)c1`, the call in test [8], in test [9], in test [10], in [12], in [13] and in test [14] was inactive. Further, the compound was called inactive in test [18]. Besides, the results for the AC50 in [15], in test [16] and in test [17] were 60.7 µM (active), 78.2 µM (active) and 35.8 µM (active), respectively.

As for `C[C@@H]1C[C@@H]([C@H](O)CC2CC(=O)NC(=O)C2)C(=O)[C@@H](C)C1`, the call in test [8], in test [9], in [2], in [7], in test [10] and in test [12] was inactive. Besides, the AC50 in [11] is 4.28 µM (active); in [13] it was 13.2 µM (active); in test [14] it was 3.34 µM (active); in test [15], 12.4 µM (active); in test [16], 25.9 µM (active); in test [18] it was 13.4 µM (active).

Take `CCN1CCC2(CC1)COc1cc3c(cc12)N(C(=O)c1ccc(-c2ccc(-c4nnc(C)o4)cc2C)cc1)CC3`: the compound was classed as inactive in [8], in test [9] and in [10]. Further, the AC50 in [11] was 29.9 µM (active); in test [12], 46.8 µM (active); in test [13], 84.6 µM (active); in test [14] it was 30.8 µM (active); in test [15], 21.1 µM (active); in [16], 13.8 µM (active). Also, the values for the AC50 in [17] and in [18] were 9.34 µM (active) and 29.2 µM (active), respectively.

With `Nc1ccc(-c2ccc(N)c(Cl)c2)cc1Cl`, the outcome in [1], in test [2], in [3], in [4], in [5] and in test [6] was inactive. Besides, the compound was called inactive in test [7].

Turning to `C[C@H]1CCCC(=O)CCC/C=C/c2cc(O)cc(O)c2C(=O)O1`, the call in [8] and in [9] was inactive.

`COc1ccc(C=O)cc1`: the outcome in test [8] and in test [9] was inactive.

Turning to `Oc1cccc2cccnc12`, the call in [8], in [9], in [10], in test [11], in test [12] and in [13] was inactive. For the same compound, the outcome in [14], in test [15], in test [16], in test [17] and in [18] was inactive.

With `[O-][Cl+2]([O-])O`, the compound was classed as inactive in test [8] and in test [9].
